According to PubChem BioAssay:

The compounds below were run against Torsin-1A-interacting protein 2 (Homo sapiens) (UniProt Q8NFQ8) (assay: small molecules binding lysate-expressed LULL1 – cell lysate, human LULL1 lysate, 635/667 nm fluorescence, primary screen (AID 1092;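 further: probe is lysate of COS7 cells overexpressing human LULL1; score merges per-feature 667 nm fluorescence with signal-to-noise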)). Conditions: small-molecule microarray, hLULL1 lysate binding, 635 nm fluorescence; higher = more signal.
Torsin-1A-interacting protein 2 (Homo sapiens), sequence (Q8NFQ8 whole entry, looked up): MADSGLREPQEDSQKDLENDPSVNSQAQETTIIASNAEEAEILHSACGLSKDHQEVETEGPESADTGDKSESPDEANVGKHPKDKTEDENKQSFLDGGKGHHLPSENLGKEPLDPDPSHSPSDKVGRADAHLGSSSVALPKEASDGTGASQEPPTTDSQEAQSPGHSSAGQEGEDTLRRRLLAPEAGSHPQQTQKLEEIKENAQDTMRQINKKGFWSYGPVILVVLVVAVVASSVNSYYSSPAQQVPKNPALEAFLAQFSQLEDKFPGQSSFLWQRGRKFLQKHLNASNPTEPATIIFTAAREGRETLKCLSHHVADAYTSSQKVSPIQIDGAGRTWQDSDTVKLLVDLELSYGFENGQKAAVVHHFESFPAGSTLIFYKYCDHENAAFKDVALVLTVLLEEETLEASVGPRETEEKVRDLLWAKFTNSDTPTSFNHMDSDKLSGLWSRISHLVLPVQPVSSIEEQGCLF
For `O=C(O)C1=CC[C@H]2C(=O)N(c3ccccc3)C(=O)[C@@H]12`, the composite z-score was 2.5.
`C=CC[C@H](OC(=O)Nc1ccc(SC)cc1)c1ccc(O)c(F)c1` was tested, and the composite z-score was 1.04.
For `COC(=O)C1(CC(C)C)C=C2C(=C(C)C(=O)C2C)CN1` (configuration not stated), the composite z-score was 2.1.
`[N-]=[N+]=NCc1ccccc1C[C@]1(C(=O)N2CCCCC2)COC(c2ccc(OCCCO)cc2)=N1` gave a composite z-score of 1.55.
`C=C[C@H](C)[C@@H](OC(=O)Nc1ccc(SC)cc1)c1ccc(OCCO)cc1` showed a composite z-score of 1.84.
For `COC(=O)Cn1c(C(=O)N(C)C)cc2c1C[C@H]1CN(C(=O)c3ccccc3)[C@@](Cc3ccccc3)(C(=O)OC)[C@@H]21`, the composite z-score was 1.36.
Work on `O=C1c2ccccc2[C@](Cc2ccccc2I)(C(=O)NCCN2CCOCC2)[C@H](c2ccc(CO)cc2)N1Cc1ccccc1C(F)(F)F` yielded a composite z-score of 2.95.
`Cc1ccc(S[C@]2(C(=O)NCCN3CCOCC3)CC(=O)N(C(C)C)[C@@H]2c2ccc(CO)cc2I)cc1` gave a composite z-score of 2.46.
In the case of `C=C(CCCC)C(=O)CC[C@H](OC(=O)c1ccccc1-c1ccccc1C(=O)O)c1cccc(OCCO)c1`, the composite z-score is reported as 1.
Work on `[N-]=[N+]=Nc1ccccc1C[C@@]1(C(=O)NCc2ccccc2)N=C(c2ccc(OCCCO)cc2)O[C@@H]1c1ccccc1` yielded a composite z-score of 3.02.
For `C=CCNC(=O)[C@@H]1[C@H]2C(=O)O[C@H](c3ccccc3)[C@H](c3ccccc3)N2[C@H](c2ccc(OCCO)cc2)[C@@]12C(=O)Nc1ccc(C#CC3=CCCCC3)cc12`, the composite z-score was 2.94.
Compound `CC(C)C[C@@H]1NC(=O)[C@H]2C[C@@H](C(=O)O)[C@@H](c3cccc(OCCO)c3)N2C1=O` has a composite z-score of 2.06.
